Measured values from the supplement of paper PMC6555819.

These sequences were tested on FXR:RXRa (NR concentration 270 nM, RXRa partner concentration 90 nM) (assay: PBM binding z-score (relative to random genomic background probes); higher = stronger binding; sequences stand for … in GC…GCGATTGACAGCGTAGAATGAAGG).
In short: (§1)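 Binding z-scores were set against random background probes. The data came from custom Agilent 4×180K protein-binding microarrays carrying double-stranded probes with 34-nt variable regions, incubated 1 h with ligand-free nuclear receptor dimers. Partner-specific antibodies detected binding, and scanned fluorescence was regression-normalized.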

Sequence | PBM binding z-score
CGAACTAGGTCAGAACAGGACAGTGAAGGATGAT | 1.69
TCTTGTAGATCAAAGGTTATGAAAGCCGAAGCCT | 1.67
CGTCCAAGGTCATAGGAGGTCCGTGAAGACAGAT | 7.45
TCGCGTAGGTTAGTCGGGGCATTCAGCCAACATA | 0.0922
ATCTCTAAGTAAGACTCAGTTCAGTGAAGAACGC | 0.404
CCTACGGGGCCATCAGGTCATTGATATCAACGTT | 2.38
ACTAGCAGGCCCAGGGTCACTCAAGATTAGTCCG | 1.28
AGTCAAAGTTCACTAGGTAACGTACGATTCAGCT | 5.6
TATACAGGGTCAAAGGCCAGAGGACGAATGTCGA | 7.18
CCTATTAGTTGACCATAAGGGCAACAGAAGCTCG | 0.832
GTACCAAGGTGAATAGGTCTTTGATGAGTAGGCG | 0.444
AGAATGAGGTTATACGTAGATAAGGGAAGAAAGT | 2.05
CGTCCAAGGTCAAGGTTAGTGAAAGAGACTCGAA | 6.97
CGTCCAATGTCAGAGAGGTCAGTGAATGCCGAGT | 2.31
CCTAGCAGGCCAGGCTCACTCAAGCATTTCGCTT | -0.543
CAAACTAGGTCACGAAAGGACAAAGTCGAATGAC | 5.05
TCTTGTAGATCAAGAAGGTTAAGAAAGCCTGAGT | 0.542
GGAACGAGGGCATTCGAGTTAATAGCATGGCGAT | 1.38
CTACCAAGGTGAACAAGGCCGTTGATTACTATTC | 0.303
TCTGCAAGGTCAGTTGGTCAGCTAACGAGCTGCC | 4.25

Sequence | PBM binding z-score
GCTAGAAGGCCATTTGGGTCACTCAATGACGGGC | 0.421
CGTCAAAGTGCAACTAAGGTAACGTAAAGCACGC | 0.888
TCATATAGGTAAATGCTTGGTGAAAGTCCGATCT | 0.688
TTACCAAGGTGAAACGTCGTTGATGCACGCCTTG | 0.678
CGTCCAAGGTCATAGGAGGGCAGTGAAGACAGAT | 7.39
CCTAGCAGGCCAGGGTAACTCAAGCATTTCGCTT | -0.463
CATGCAGGGTCAGCTAGGCCAGAGTAGGGACGGC | 4.4
TCATATAGGTAGATGCTAGGTGAAAGTCCGATCT | 0.567
GCTTGTTGATCAAGGTTAAGAAAGACTAAGCTAA | -0.091
GCTAGCAGGCCATATGGGTCACTCAATGACGGGC | 0.207
CGTCAAAGTTAAACTAAGGTAACGTAAAGCACGC | 0.945
CCTGCTAGGTCATGGTCAACTAATCTACAGTATG | 3.72
CAAACTAGGTCAAAGGTGAAAGTCGAGCCAACCA | 6.6
ATCTCTAGGTAACCAAGTTCATTGAATGCCGAAC | 0.729
TCTTGTTGGTCAAAGGTCACACACTCGAAATGCG | 5.68
ATCTCTAGGTAATCAAGTTCAGTGAATGCCGAAC | 0.473
TCGAGTAGGTTACCAATGGGGCATTGAGCTTTCT | 0.162
CGAACTAGGTCAGAACAGGACAGTAAAGGATGAT | 1.48
ATACCAAGGTGATCGTGAGCTCGTTGATACTAAC | 0.125
GCTAGCAGGCCACTTGGGTCACTCAATGACGGGC | 0.0158

Each sequence was assayed on LXRa:RXRa (NR concentration 270 nM, RXRa partner concentration 90 nM) in the same assay as above.
In short: as §1

Sequence | PBM binding z-score
CGAACTAGGTCAGAACAGGACAGTGAAGGATGAT | 0.689
TCTTGTAGATCAAAGGTTATGAAAGCCGAAGCCT | 2.16
CGTCCAAGGTCATAGGAGGTCCGTGAAGACAGAT | 5.69
TCGCGTAGGTTAGTCGGGGCATTCAGCCAACATA | -0.043
ATCTCTAAGTAAGACTCAGTTCAGTGAAGAACGC | 0.702
CCTACGGGGCCATCAGGTCATTGATATCAACGTT | 1.72
ACTAGCAGGCCCAGGGTCACTCAAGATTAGTCCG | 1.58
AGTCAAAGTTCACTAGGTAACGTACGATTCAGCT | 5.41
TATACAGGGTCAAAGGCCAGAGGACGAATGTCGA | 6.58
CCTATTAGTTGACCATAAGGGCAACAGAAGCTCG | 0.536
GTACCAAGGTGAATAGGTCTTTGATGAGTAGGCG | 0.341
AGAATGAGGTTATACGTAGATAAGGGAAGAAAGT | 1.86
CGTCCAAGGTCAAGGTTAGTGAAAGAGACTCGAA | 5.24
CGTCCAATGTCAGAGAGGTCAGTGAATGCCGAGT | 2.29
CCTAGCAGGCCAGGCTCACTCAAGCATTTCGCTT | -0.545
CAAACTAGGTCACGAAAGGACAAAGTCGAATGAC | 6.1
TCTTGTAGATCAAGAAGGTTAAGAAAGCCTGAGT | 0.704
GGAACGAGGGCATTCGAGTTAATAGCATGGCGAT | 1.05
CTACCAAGGTGAACAAGGCCGTTGATTACTATTC | 0.209
TCTGCAAGGTCAGTTGGTCAGCTAACGAGCTGCC | 2.88

Sequence | PBM binding z-score
GCTAGAAGGCCATTTGGGTCACTCAATGACGGGC | 0.146
CGTCAAAGTGCAACTAAGGTAACGTAAAGCACGC | 0.803
TCATATAGGTAAATGCTTGGTGAAAGTCCGATCT | 0.994
TTACCAAGGTGAAACGTCGTTGATGCACGCCTTG | 0.335
CGTCCAAGGTCATAGGAGGGCAGTGAAGACAGAT | 6.11
CCTAGCAGGCCAGGGTAACTCAAGCATTTCGCTT | -0.678
CATGCAGGGTCAGCTAGGCCAGAGTAGGGACGGC | 2.77
TCATATAGGTAGATGCTAGGTGAAAGTCCGATCT | 0.862
GCTTGTTGATCAAGGTTAAGAAAGACTAAGCTAA | 0.792
GCTAGCAGGCCATATGGGTCACTCAATGACGGGC | 0.285
CGTCAAAGTTAAACTAAGGTAACGTAAAGCACGC | 1.15
CCTGCTAGGTCATGGTCAACTAATCTACAGTATG | 2.85
CAAACTAGGTCAAAGGTGAAAGTCGAGCCAACCA | 5.02
ATCTCTAGGTAACCAAGTTCATTGAATGCCGAAC | 2.12
TCTTGTTGGTCAAAGGTCACACACTCGAAATGCG | 5.8
ATCTCTAGGTAATCAAGTTCAGTGAATGCCGAAC | 1.01
TCGAGTAGGTTACCAATGGGGCATTGAGCTTTCT | 1.38
CGAACTAGGTCAGAACAGGACAGTAAAGGATGAT | 0.875
ATACCAAGGTGATCGTGAGCTCGTTGATACTAAC | -0.0736
GCTAGCAGGCCACTTGGGTCACTCAATGACGGGC | -0.115
